Hits are enriched below; roughly 2.3% of the tested compounds scored in any of these assays.
Pol iota inh = qHTS for Inhibitors of Polymerase Iota. hit rate 1% among 390,000. Pol iota fluorescent replication assay, 10 min. AID 588590, 2011. Potency, µM (highest dose often 115 µM), for inactives: at the top dose activity, negative = inhibition, hits mostly inhibitors. DNA polymerase iota (Homo sapiens), Q9UNA4; further: potency means the concentration at half of the fitted maximal effect
Target sequence (Q9UNA4 whole entry, looked up): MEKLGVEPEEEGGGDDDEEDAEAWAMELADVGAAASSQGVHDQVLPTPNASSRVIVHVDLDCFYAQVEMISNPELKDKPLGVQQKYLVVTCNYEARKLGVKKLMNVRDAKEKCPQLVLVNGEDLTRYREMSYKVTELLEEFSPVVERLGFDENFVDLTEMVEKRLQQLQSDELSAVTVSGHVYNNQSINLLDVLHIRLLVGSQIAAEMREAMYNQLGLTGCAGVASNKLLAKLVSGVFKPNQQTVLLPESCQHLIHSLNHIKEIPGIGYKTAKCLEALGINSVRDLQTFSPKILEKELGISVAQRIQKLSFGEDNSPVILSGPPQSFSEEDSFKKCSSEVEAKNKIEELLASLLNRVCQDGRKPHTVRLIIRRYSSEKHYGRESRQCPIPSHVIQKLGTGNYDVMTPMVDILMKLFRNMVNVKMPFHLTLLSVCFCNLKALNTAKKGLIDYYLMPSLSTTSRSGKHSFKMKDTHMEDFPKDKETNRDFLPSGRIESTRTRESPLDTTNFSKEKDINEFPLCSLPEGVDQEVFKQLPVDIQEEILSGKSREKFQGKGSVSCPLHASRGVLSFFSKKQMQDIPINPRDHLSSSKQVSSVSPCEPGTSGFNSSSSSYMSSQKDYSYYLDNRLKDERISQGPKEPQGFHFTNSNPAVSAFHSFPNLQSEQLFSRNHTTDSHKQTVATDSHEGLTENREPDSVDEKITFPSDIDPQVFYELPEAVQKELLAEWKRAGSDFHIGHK
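Pol iota at 10 nM preincubated 15 min with compounds at room temperature; reaction started with fluorescent substrate, 50 nM final. Fluorescence read kinetically at 0 and 10 min; buffer-only wells as negative control.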
WRN inhibitor = qHTS for Inhibitors of WRN Helicase; Bifunctional 3'-5' exonuclease/ATP-dependent helicase WRN (Homo sapiens), Q14191; WRN helicase unwinding, fluorescent forked duplex, kinetic; Potency, µM (highest dose often 114 µM), for the others: top-dose activity change, negative = inhibition, hits mostly inhibitors; hit rate 0.46% among 360,000; further: potency means the concentration at half of the fitted maximal effect; on the % scale 0 is the no-effect control and ±100 the full control effect; nearly all actives have a fitted effect of over 55% in size
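Kinetic red-fluorescence monitoring (525/598 nm) tracks WRN helicase activity after 100 nM fluorophore-quencher forked duplex and 2 mM ATP are added to 20 nM enzyme pretreated 15 min at room temperature with compound.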
Pol eta inh-1 = qHTS for Inhibitors of Polymerase Eta; DNA polymerase eta (Homo sapiens), Q9Y253; recombinant Pol eta, fluorescent DNA replication assay; Potency, µM (series often up to 114 µM), for the others: at the top dose activity change, negative = inhibition, hits mostly inhibitors; hit rate 1.2% among 390,000; AID 588591, 2011; further: potency means the concentration at half of the fitted maximal effect; on the % scale 0 is the no-effect control and ±100 the full control effect
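Pol eta at 10 nM preincubated with compounds 15 min at room temperature; reaction started with fluorescent substrate (50 nM final) and read kinetically at 0 and 10 min.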
Pol kappa inh-1 = qHTS for Inhibitors of Polymerase Kappa; purified Pol kappa, fluorescent DNA synthesis assay, 10 min; Potency, µM (highest dose often 107 µM), for inactives: top-dose activity, negative = inhibition, actives largely listed as inhibitors; hit rate 0.53% among 400,000; further: potency means the concentration at half of the fitted maximal effect; on the % scale 0 is the no-effect control and ±100 the full control effect
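Kinetic fluorescence screen: compound preincubated 15 min RT with 10 nM enzyme; 50 nM substrate (final) initiates; reads at 0/10 min.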
Pol beta inh = qHTS Assay for Inhibitors of DNA Polymerase Beta. Potency, µM (top dose mostly 114 µM), for the others: top-dose activity change, negative = inhibition, actives largely listed as inhibitors. P06746. Pol beta primer extension/strand displacement, fluorescence kinetic. hit rate 1.3% among 340,000. AID 485314, 2010; further: potency means the concentration at half of the fitted maximal effect; on the % scale 0 is the no-effect control and ±100 the full control effect
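Homogeneous kinetic assay of primer extension and strand displacement by 10 nM Pol beta, preincubated 15 min at room temperature with compound before 50 nM substrate (final) was added. Read at 0 and 10 min; four-parameter Hill fit.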
TbPGK inh = qHTS for inhibitors of Phosphogylcerate Kinase: Hit Validation Screen; TbPGK coupled GAPDH assay, Kinase-Glo luminescence; hit rate 79% among 500; AID 686980, 2013; shares compounds with Pol kappa inh-1; Potency, µM (highest dose often 57.5 µM), without a hit: at the highest dose activity change, negative = inhibition, usual class: inhibitors; further: potency means the concentration at half of the fitted maximal effect; on the % scale 0 is the no-effect control and ±100 the full control effect; nearly all actives have a fitted effect of over 65% in size
Pol iota confirm = qHTS for Inhibitors of Polymerase Iota: Confirmatory Assay for Cherry-picked Compounds. shares compounds with Pol kappa inh-1. hit rate 77% among 1,500. Pol iota primer extension, TAMRA/BHQ fluorescence. AID 720496, 2013. Potency, µM, actives largely listed as inhibitors; further: potency means the concentration at half of the fitted maximal effect
GALK inh confirm = Confirmation Assay for Inhibitors of Human Galactokinase (GALK); purified GALK, Kinase-Glo ATP depletion luminescence; Potency, µM (series often up to 115 µM), for inactives: top-dose activity, negative = inhibition, usual class: inhibitors; shares compounds with Pol eta inh-1; hit rate 70% among 150; AID 2015, 2009
Redox cycling = Confirmatory Assay for Inhibitors of Human Galactokinase (GALK): Phenol-HRP redox assay counterscreen | shares compounds with Pol eta inh-1 | Phenol red-HRP H2O2 redox cycling, absorbance 600 nm | Potency, µM (highest dose often 115 µM), inactives show at the top dose activity change, negative = H2O2 signal, most hits filed as inhibitors | hit rate 40% among 150
HEK293 viability = Secondary Assay for Inhibitors of Human Galactokinase (GALK): HEK-293 Cell Viability Assay; shares compounds with Pol eta inh-1; HEK-293 viability, ATP luminescence (CellTiter-Glo), 24/48 h; Potency, µM (top dose mostly 46.1 µM), inactives show top-dose activity change, negative = cytotoxicity, actives largely listed as inhibitors; hit rate 10% among 170; AID 2547, 2010; further: potency means the concentration at half of the fitted maximal effect; on the % scale 0 is the no-effect control and ±100 the full control effect
Pol kappa inh-2 = qHTS for Inhibitors of Polymerase Kappa: Confirmatory Assay for Cherry-picked Compounds. shares compounds with Pol eta inh-1. purified Pol-kappa, fluorescent strand-displacement substrate. Potency, µM, actives largely listed as inhibitors. hit rate 76% among 920. AID 720501, 2013; further: potency means the concentration at half of the fitted maximal effect
Pol eta inh-2 = qHTS for Inhibitors of Polymerase Eta: Confirmatory Assay for Cherry-picked Compounds. Potency, µM, actives largely listed as inhibitors. AID 720502, 2013. Pol eta primer extension, TAMRA/BHQ fluorescence, 10 min. hit rate 64% among 2,600. shares compounds with Pol eta inh-1; further: potency means the concentration at half of the fitted maximal effect
* hit, by the source's call; ? = inconclusive; . = not tested or not shown; [ ] = another dose, or the depositor's remark. The call rests on the fitted dose curve; in most records, active means well fitted curve in the direction sought with a large enough effect; inconclusive means small, poorly fitted or top-dose-only effect, or another doubt; inactive means no such curve, though single readings can be large; an effect the other way counts as inactive or inconclusive.

SMILES	Pol iota inh	WRN inhibitor	Pol eta inh-1	Pol kappa inh-1	Pol beta inh	Pol iota confirm	Pol kappa inh-2	Pol eta inh-2	others
O=C(CCc1nc2ccccc2c(=O)[nH]1)NCC(=O)Nc1ccc(F)c(F)c1	26.9%	1.6%	-6.8%	-11.3%	.	.	.	.
NC(=O)Cn1c(=O)n(Cc2ccco2)c(=O)c2c3c(sc21)CCCCC3	?	?	39.8µM*	25.1µM*	10µM*	?	.	?
CN(C)c1ccc(/C=C/C=C2/C=Cc3ccccc32)cc1	29.3%	.	.	-2.2%	.	.	.	.
CCOc1ccc2nc(Cl)c(C3CC(c4ccc(OC)cc4)=NN3S(C)(=O)=O)cc2c1 (centres undefined)	?	.	?	?	25.6%	?	75.2*	75.7*
O=C(/C=C/c1ccc(O)c(O)c1)NC(=O)c1ccccc1O	?	56.2µM*	7.94µM*	31.6µM*	10µM*	?	.	60.1*
Nc1cc(S(=O)(=O)O)cc([N+](=O)[O-])c1O	7.94µM*	?	4.47µM*	28.2µM*	-14.4%	8.44*	.	5.36*	TbPGK inh=2.91µM*
Cc1nc2ccccn2c1C(=O)N/N=C/c1ccc([N+](=O)[O-])o1	11.2µM*	?	7.94µM*	50.1µM*	31.6µM*	59.7*	.	33.8*
O=C(N/N=C/c1ccc([N+](=O)[O-])o1)c1cc2c(ccc3ccccc32)o1	?	-22.9%[11.6 µM]	31.6µM*	-25.2%	3.16µM*	26.7*	.	19*
Cc1ccc(SC2=C(N(C)C)C(=O)c3ccccc3C2=O)cc1	20µM*	-10.9%	8.91µM*	-18.8%	.	?	.	75.7*
C/C(=C\C=C(C#N)C#N)c1cc(C#N)c(N)o1	?	89.1µM*	?	?	8.91µM*	?	.	42.6*
O=C(O)C1Oc2cc3ccccc3cc2O1	28.2µM*	-26.5%	17.8µM*	-97.7%	7.94µM*	75.2*	8.44*	47.8*
COc1ccc(-c2csc(NC(=O)c3cccc(N4C(=O)CCC4=O)c3)n2)cc1C	9.3%	-32.5%	-17.3%	-8.2%	-17.8%	.	.	.
COc1cccc(NCc2nnc(SC(C(=O)N(C)C)c3ccccc3)n2C2CCCCC2)c1 (centres undefined)	1.3%	.	.	-12.0%	.	.	.	.
O=C(N/N=C/c1cc(Cl)c(O)c(Cl)c1)c1cc2c(ccc3ccccc32)o1	?	?	22.4µM*	?	28.2µM*	?	75.2*	42.6*
N#C/C(=C\c1ccc(-c2cc(Cl)ccc2Cl)o1)C(=O)Nc1cccc2ncccc12	.	.	.	-6.5%[60.1 µM]	.	.	.	.
O=c1c2ccccc2c(C=Nc2cccc(O)c2)c(O)n1-c1ccc2c(c1)OCO2	?	-34.3%[57.1 µM]	12.6µM*	-21.7%	39.8µM*	?	.	?
CC1=C(C#N)C(c2ccoc2)C(C(=O)OCc2ccccc2)=C(N)S1 (centres undefined)	?	-22.5%	-7.1%	-7.1%	3.0%	.	.	.
CCCCN(CC)c1nc(C)nc2c1c(C)c(C)n2-c1c(C)cc(C)cc1C	.	.	.	6.3%[60.1 µM]	.	.	.	.
CCOC(=O)c1[nH]c2c(c1C)C(=O)CC(c1ccco1)C2 (centres undefined)	?	?	20µM*	56.2µM*	28.2µM*	67*	.	60.1*
COc1cc(/C=C(\C#N)c2nc3ccc(C)cc3[nH]2)ccc1OCc1ccc(C)cc1	?	.	?	?	?	.	?	.
O=C(O)C1C2C=CC(CC2)C1C(=O)O (centres undefined)	?	?	11.2µM*	?	17.8µM*	.	29.9*	?	TbPGK inh=11.6µM*
COCCOC(=O)c1[nH]c2c(c1C)C(=O)CC(c1ccco1)C2 (centres undefined)	-79.0%	?	12.6µM*	22.4µM*	11.2µM*	42.3*	.	37.9*
O=C(CSC(=S)N1CCCC1)Nc1cc2c(cc1Br)OCCO2	14.7%	3.0%	-19.1%	0.5%	7.7%	.	.	.
CC1=C(C(N)=O)C(c2cccs2)n2nc(-c3cccc(Cl)c3)nc2N1 (centres undefined)	-0.2%	-7.4%	3.0%	-22.4%	38.4%	.	.	.	GALK inh confirm=?;Redox cycling=4.7%;HEK293 viability=12.3%
C[n+]1cccc2cccc([O-])c21	1.58µM*	-14.8%[11.6 µM]	22.4µM*	?	28.2µM*	23.8*	.	42.6*	GALK inh confirm=23.7µM*;Redox cycling=11.9µM*;HEK293 viability=4.9%
COc1ccc(C(=O)N/N=C/c2ccc(OC(=O)c3cccc4ccccc34)c([N+](=O)[O-])c2)cc1	?	-14.1%	?	?	11.2µM*	?	67*	.
